The record followed here is ChEMBL document CHEMBL1961873, “Compounds: GSK PKIS; Assays: Nanosyn kinase panel” (2012).

Experiment [1] deals with T1, Serine/threonine-protein kinase Nek9 (Homo sapiens) (UniProt Q8TD19).
T1 sequence (whole entry): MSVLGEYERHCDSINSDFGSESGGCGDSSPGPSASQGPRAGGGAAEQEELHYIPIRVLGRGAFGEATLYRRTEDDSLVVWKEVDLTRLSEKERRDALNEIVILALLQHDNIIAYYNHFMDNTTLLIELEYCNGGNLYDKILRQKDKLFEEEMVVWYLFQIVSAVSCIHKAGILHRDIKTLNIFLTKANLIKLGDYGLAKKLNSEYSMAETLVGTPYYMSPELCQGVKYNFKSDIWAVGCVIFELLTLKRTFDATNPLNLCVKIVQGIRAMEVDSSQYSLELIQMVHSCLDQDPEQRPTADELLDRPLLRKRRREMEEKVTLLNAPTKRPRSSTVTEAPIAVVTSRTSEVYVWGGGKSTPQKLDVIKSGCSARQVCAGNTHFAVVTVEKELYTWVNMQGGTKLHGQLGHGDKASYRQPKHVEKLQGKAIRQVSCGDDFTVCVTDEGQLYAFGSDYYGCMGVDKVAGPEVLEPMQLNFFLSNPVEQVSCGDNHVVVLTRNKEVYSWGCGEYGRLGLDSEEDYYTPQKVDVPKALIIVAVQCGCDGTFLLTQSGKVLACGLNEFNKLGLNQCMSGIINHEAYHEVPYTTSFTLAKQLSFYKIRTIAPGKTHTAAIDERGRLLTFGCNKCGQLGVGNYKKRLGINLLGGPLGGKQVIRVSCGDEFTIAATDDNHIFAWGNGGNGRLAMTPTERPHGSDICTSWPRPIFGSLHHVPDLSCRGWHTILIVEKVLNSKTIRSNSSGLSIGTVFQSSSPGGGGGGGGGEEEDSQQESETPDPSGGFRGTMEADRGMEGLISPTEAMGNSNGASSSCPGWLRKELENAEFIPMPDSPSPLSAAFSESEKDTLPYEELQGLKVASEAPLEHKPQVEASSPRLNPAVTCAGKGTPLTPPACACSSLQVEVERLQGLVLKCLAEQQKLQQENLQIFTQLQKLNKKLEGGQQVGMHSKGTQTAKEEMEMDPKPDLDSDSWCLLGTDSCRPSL
As to conditions: at 1 µM.

Experiment [2] has as its target Serine/threonine-protein kinase PLK1 (Homo sapiens) (UniProt P53350). As to conditions: at 0.1 µM.
Experiment [3] shares this target. As to conditions: at 1 µM.
Experiment [4] has as its target T2, Dual specificity protein kinase TTK (Homo sapiens) (UniProt P33981).
T2 sequence (whole entry): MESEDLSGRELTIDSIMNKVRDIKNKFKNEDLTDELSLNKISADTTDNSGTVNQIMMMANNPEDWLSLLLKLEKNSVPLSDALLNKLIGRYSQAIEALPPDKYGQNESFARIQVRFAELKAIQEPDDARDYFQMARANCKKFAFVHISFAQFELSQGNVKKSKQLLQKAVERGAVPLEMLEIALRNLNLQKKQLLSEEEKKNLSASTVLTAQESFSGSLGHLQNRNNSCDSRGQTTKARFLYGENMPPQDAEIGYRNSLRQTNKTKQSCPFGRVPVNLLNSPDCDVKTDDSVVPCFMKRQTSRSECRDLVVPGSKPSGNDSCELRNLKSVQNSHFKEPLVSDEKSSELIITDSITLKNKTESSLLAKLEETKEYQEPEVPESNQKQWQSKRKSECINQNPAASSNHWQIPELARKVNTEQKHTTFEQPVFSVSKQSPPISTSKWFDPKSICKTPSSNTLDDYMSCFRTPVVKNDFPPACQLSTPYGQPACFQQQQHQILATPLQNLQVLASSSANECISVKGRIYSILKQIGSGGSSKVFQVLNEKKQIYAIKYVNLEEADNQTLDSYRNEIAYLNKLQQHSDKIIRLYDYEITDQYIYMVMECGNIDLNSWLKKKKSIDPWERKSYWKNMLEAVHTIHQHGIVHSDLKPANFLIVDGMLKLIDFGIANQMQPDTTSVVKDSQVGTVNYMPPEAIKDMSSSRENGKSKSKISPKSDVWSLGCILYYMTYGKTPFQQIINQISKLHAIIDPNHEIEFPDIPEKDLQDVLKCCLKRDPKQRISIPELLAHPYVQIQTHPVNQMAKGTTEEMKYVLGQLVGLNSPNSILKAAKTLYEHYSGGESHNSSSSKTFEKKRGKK
As to conditions: at 0.1 µM.

The subject of experiment [5] is T3, Receptor-type tyrosine-protein kinase FLT3 (Homo sapiens), P36888 [D835Y].
T3 sequence (whole entry): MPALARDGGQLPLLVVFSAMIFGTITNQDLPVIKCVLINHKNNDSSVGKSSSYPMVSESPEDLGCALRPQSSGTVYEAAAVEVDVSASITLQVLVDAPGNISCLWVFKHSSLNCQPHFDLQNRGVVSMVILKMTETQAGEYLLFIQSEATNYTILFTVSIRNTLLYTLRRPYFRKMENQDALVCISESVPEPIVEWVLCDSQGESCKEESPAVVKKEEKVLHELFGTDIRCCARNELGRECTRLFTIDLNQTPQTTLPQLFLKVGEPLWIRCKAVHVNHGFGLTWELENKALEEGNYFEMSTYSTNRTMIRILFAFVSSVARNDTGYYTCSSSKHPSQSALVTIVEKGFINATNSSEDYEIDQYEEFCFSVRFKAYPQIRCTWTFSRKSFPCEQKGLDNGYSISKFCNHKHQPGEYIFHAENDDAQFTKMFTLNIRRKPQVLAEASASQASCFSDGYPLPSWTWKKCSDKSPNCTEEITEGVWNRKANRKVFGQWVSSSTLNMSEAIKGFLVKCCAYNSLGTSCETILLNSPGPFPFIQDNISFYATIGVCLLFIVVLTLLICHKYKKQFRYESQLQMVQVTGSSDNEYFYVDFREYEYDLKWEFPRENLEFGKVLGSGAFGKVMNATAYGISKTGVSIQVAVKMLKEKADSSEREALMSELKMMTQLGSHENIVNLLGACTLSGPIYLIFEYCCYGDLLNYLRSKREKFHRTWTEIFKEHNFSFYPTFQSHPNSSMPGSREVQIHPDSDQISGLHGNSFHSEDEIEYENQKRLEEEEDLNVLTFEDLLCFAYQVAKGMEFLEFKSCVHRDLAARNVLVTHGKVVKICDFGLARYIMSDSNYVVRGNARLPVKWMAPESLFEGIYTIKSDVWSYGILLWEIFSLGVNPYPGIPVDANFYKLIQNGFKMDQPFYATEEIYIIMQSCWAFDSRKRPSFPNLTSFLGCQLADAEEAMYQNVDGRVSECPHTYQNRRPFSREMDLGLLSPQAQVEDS
As to conditions: at 1 µM.

For experiment [6], the target named is Vascular endothelial growth factor receptor 3 (Homo sapiens) (UniProt P35916). The note with it: at 0.1 µM.
Sequence of Vascular endothelial growth factor receptor 3 (Homo sapiens) (P35916 whole entry): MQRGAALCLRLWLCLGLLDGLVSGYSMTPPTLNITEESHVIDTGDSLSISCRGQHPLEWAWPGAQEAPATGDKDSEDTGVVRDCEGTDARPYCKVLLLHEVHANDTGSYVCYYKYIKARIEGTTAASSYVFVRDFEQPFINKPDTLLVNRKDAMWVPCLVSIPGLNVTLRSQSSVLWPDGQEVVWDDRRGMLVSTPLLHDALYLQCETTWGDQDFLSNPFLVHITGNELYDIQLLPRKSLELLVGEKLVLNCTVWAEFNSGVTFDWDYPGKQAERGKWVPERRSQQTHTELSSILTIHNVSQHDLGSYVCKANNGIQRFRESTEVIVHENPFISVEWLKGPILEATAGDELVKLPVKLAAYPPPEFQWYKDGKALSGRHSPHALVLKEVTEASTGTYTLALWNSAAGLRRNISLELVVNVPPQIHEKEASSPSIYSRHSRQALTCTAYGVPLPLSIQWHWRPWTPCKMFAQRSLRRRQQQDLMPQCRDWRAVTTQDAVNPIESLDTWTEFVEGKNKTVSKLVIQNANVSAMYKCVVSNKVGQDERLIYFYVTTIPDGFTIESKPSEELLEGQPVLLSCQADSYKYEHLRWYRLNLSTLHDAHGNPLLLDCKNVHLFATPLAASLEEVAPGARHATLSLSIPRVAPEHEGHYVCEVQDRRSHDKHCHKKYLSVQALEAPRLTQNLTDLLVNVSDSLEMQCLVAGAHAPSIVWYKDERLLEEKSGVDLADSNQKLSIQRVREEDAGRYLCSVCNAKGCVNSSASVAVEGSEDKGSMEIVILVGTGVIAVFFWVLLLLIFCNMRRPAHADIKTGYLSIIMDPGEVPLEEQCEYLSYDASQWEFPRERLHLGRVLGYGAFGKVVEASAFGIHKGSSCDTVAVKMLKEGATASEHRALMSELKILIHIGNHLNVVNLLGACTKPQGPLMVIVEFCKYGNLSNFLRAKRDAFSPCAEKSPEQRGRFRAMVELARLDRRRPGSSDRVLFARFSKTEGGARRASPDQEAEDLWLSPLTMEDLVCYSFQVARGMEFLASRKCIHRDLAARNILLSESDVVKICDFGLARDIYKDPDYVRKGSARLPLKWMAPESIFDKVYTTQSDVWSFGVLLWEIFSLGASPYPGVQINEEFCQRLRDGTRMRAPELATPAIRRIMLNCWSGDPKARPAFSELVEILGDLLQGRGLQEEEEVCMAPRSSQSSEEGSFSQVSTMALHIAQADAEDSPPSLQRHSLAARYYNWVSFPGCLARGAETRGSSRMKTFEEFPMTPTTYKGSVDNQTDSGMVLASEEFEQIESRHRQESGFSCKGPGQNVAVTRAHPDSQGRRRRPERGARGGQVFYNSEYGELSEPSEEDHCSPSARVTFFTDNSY
For experiment [7] the target is unchanged. The note with it: at 1 µM.
For experiment [8], the target named is Macrophage colony-stimulating factor 1 receptor (Homo sapiens) (UniProt P07333). As to conditions: at 0.1 µM.
Sequence of Macrophage colony-stimulating factor 1 receptor (Homo sapiens) (P07333 whole entry): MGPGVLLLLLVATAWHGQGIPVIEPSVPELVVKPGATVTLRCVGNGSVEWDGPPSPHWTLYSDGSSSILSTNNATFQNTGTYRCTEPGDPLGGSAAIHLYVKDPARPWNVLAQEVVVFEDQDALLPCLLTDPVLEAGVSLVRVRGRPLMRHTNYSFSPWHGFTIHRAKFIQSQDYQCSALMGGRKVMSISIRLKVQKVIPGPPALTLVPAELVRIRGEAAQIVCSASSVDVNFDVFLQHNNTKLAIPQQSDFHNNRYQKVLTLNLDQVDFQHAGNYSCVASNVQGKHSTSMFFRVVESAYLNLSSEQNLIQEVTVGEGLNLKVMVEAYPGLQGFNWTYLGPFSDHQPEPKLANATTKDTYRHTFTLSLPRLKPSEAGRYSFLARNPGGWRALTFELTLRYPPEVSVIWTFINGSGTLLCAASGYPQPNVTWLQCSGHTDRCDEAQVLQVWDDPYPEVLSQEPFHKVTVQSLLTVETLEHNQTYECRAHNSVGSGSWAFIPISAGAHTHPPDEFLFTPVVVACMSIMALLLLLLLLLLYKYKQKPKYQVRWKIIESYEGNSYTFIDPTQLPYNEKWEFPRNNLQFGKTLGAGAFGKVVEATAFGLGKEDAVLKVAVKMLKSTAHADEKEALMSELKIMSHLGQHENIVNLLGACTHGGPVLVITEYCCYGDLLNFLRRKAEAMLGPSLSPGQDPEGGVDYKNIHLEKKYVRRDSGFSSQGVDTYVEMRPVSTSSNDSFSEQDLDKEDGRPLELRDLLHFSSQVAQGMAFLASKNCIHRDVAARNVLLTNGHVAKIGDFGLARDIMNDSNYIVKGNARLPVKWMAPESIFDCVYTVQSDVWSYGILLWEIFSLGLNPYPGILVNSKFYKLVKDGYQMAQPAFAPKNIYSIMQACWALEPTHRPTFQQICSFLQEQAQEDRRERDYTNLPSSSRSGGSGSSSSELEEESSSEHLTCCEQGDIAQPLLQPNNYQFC
Experiment [9] shares this target. The note with it: at 1 µM.
Experiment [10] has as its target Tyrosine-protein kinase Fyn (Homo sapiens) (UniProt P06241). As to conditions: at 0.1 µM.

Sequence of Serine/threonine-protein kinase PLK1 (Homo sapiens) (P53350 whole entry): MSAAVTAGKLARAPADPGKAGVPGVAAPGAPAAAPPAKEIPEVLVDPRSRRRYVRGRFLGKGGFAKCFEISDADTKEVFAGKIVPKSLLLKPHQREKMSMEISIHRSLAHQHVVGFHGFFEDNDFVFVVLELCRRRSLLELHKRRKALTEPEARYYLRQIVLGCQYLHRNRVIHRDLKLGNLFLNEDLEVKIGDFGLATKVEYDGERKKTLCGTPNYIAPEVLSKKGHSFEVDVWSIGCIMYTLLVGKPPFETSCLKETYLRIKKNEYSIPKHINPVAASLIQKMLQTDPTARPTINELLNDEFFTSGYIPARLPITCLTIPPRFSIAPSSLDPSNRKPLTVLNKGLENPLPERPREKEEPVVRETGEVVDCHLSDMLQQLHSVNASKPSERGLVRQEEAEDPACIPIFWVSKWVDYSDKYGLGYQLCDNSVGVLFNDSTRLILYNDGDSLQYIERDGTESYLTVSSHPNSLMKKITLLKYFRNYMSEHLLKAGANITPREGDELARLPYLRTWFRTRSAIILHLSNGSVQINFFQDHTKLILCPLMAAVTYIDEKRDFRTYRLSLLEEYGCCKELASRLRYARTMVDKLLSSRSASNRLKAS
Sequence of Tyrosine-protein kinase Fyn (Homo sapiens) (P06241 2-537 limits assumed): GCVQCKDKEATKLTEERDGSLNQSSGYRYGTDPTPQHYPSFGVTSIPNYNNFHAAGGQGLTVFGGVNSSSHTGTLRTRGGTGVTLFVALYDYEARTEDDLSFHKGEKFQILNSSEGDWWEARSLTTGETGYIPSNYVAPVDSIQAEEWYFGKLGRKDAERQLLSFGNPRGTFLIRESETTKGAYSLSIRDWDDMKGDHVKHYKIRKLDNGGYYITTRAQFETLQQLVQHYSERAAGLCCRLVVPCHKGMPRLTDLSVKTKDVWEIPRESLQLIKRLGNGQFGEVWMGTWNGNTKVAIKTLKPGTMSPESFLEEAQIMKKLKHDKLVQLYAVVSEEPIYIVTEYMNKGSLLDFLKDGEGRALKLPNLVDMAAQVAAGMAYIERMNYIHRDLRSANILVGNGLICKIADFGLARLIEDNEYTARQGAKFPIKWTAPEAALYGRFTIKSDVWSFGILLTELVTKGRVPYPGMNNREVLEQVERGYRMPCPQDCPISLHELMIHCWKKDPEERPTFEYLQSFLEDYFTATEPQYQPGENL

For the compound `N#Cc1c(NC(=O)CN2CCOCC2)sc2c1CCCC2`, the inhibition in experiment [1] was determined as 1.68%; in [2], 2.26%; in experiment [3], 2.27%; in experiment [4], 9.9%; in [5] it was 0.1%; in [6], 0.77%. Besides, the inhibition in experiment [7] was 3.83%; in [8], 5.19%; in [9] it was 2.67%; in experiment [10], 0.52%.
For `CN1CCC(n2cnc(-c3ccc(F)cc3)c2-c2ccnc(N)n2)CC1`, the inhibition worked out at 11.4% in experiment [1]; 2.4% in experiment [2]; 0.91% in experiment [3]; 5.14% in [4]; 1.95% in experiment [5]; 1.56% in [6]. Besides, the inhibition turned out to be 2.31% in experiment [7], 2.19% in experiment [8], 6.29% in experiment [9] and 0.4% in experiment [10].
As to `CCOc1ccc2c(-c3ccnc(Nc4cccc(C(F)(F)F)c4)n3)cnn2n1`, the inhibition is 4.9% in experiment [1]; 0.64% in experiment [2]; 1.39% in experiment [3]; 3.43% in experiment [4]; 5.75% in experiment [5]; 2.01% in [6]. In addition, the inhibition in experiment [7] was 3.46%; in [8], -2.9%; in experiment [9], 14.1%; in experiment [10], 1.07%.
Take `O=C(Nc1n[nH]c2cc(-c3ccc(F)cc3)ccc12)C1CC1`: the inhibition in [1] was 6.43%; in [2] it was 2.87%; in experiment [3], 1.93%; in [4], 6.08%; in [5], 1.98%; in experiment [6], 1.27%. Moreover, the inhibition in [7] is 1.78%; in experiment [8] it was 1.64%; in [9] it was 1.6%; in [10], 2.62%.
On to `COc1cc(Nc2nccc(Nc3ccc4c(C)n[nH]c4c3)n2)cc(OC)c1OC`, for which the inhibition in experiment [1] amounted to 5.56%; in experiment [2] it was 2.28%; in experiment [3] it was 4.34%; in experiment [4] it was 2.57%; in experiment [5], 87.2%; in experiment [6], 78.8%. Further, the inhibition in experiment [7] came out at 106%; in experiment [8], 79.3%; in [9], 94.1%; in experiment [10] it was 44.9%.
As for `COc1cc(/C=N/Nc2ncnc3[nH]ncc23)ccc1O`, the inhibition is 7.86% in experiment [1]; 0.7% in experiment [2]; 7.67% in experiment [3]; 4.54% in experiment [4]; 34% in experiment [5]; 2.46% in experiment [6]. For the same compound, the inhibition in experiment [7] worked out at 26.1%; in experiment [8], 7.59%; in experiment [9], 34.4%; in [10] it was 8.72%.
For `CN1CCC(n2cnc(-c3ccc(F)cc3)c2-c2ccnc(Nc3ccccc3)n2)CC1`, the inhibition in [1] was determined as 10.1%; in experiment [2], 6.81%; in [3], 2.65%; in experiment [4], 9.56%; in experiment [5], 2.38%; in experiment [6] it was 0.02%. Besides, the inhibition was 1.32% in [7], -1.19% in experiment [8], 4.11% in experiment [9] and 0.05% in [10].
Take `NS(=O)(=O)c1ccc(Nc2ncc(-c3ccccc3)o2)cc1`: the inhibition worked out at 5.13% in experiment [1]; 1.46% in experiment [2]; 3.33% in [3]; 6.13% in experiment [4]; 21.6% in experiment [5]; 3.67% in [6]. In addition, the inhibition in experiment [7] is 9.2%; in experiment [8], 6.69%; in experiment [9] it was 32.5%; in experiment [10], 1.12%.

Broadly, the inhibition is the relative decrease from the control value, in per cent.
